The source of these data is PubChem BioAssay (Tox21).

Results filed as inconclusive are left out. Activity calls are given as the source filed them. Calls follow the shape of the dose curve; as a rule, active = well fitted cell-killing curve with a large enough effect in the repeat runs; inconclusive = weak or mixed curves, or effect the other way; inactive = flat fitted curve, though single readings scatter.

A short description of this test: qHTS RealTime-Glo MT Cell Viability Assay in HepG2 cells - 40 hour (AID 1224870). Also: nearly all actives have a fitted effect of over 50% in size. The note with it: RealTime-Glo luminescence; series mostly up to 76.8 µM. The source says: National Center for Advancing Translational Sciences [NCATS]
NIH Chemical Genomics Center [NCGC]
U.S. Environmental Protection Agency [EPA]
National Institutes of Environmental Health Sciences [NIEHS]
National Toxicology Program [NTP]
U.S. Food and Drug Administration [FDA]
Measure of cell viability is critical in the cell-base assay. Analysis of cell viability is necessary for the characterization of cell responses to cytotoxic drugs and environmental stress. A RealTime-Glo MT Cell Viability Assay to monitor cell viability in real time of continues cell culture during 40 hours of compound treatment was used to screen Tox21 10K library compounds in HepG2 cells. The RealTime-Glo MT Cell Viability Assay is a nonlytic, homogeneous, bioluminescent method to measure cell viability in real time using a simple, plate-based method. The assay involves adding NanoLuc luciferase and a cell-permeant prosubstrate to cells in culture. Viable cells reduce the proprietary prosubstrate to generate a substrate for NanoLuc luciferase. This substrate diffuses from cells into the surrounding culture medium, where it is rapidly used by the NanoLuc Enzyme to produce a luminescent signal. The signal correlates with the number of viable cells, making the assay well suited for cytotoxicity studies.
Tox21 Assay Protocol Summary:
The mixture of HepG2 cell suspension and reagents were dispensed at 600cells/6 ul/well in 1536-well tissue culture treated black solid bottom plates using a Multidrop dispenser. After the assay plates were incubated at a 37 C/5% CO2 incubator for 5 hours, 23 nL of compounds dissolved in DMSO, positive and negative controls was transferred to the assay plate by a pintool work station. The plates were incubated at 37 C for 40 hours. The luminescence intensity were measured at 0h, 8h, 16h, 24h, 32h and 40h time points using ViewLux plate reader during compound treatment.
(In qHTS, concentration-response curves come from the screen itself.)
`c1ccc(OP(Oc2ccccc2)Oc2ccccc2)cc1`: the call was inactive.

In the case of `c1cc2c3c(cccc3c1)CC2`, the call was inactive.

With `Nc1c(Cl)c(Cl)nc(C(=O)O)c1Cl`, the compound was classed as inactive.

In the case of `O=[N+]([O-])c1ccc(Oc2ccc(Cl)cc2Cl)cc1`, the compound was classed as inactive.

Consider `CCOC(=O)c1ccccc1C(=O)OCC`, for which the compound was classed as inactive.

With `CC(Oc1ccc(Cl)cc1Cl)C(=O)O` (stereo not given), the result was inactive.

Turning to `O=[N+]([O-])c1ccccc1`, the result was inactive.

In the case of `CN1C(=O)CN=C(c2ccccc2)c2cc(Cl)ccc21`, the compound was called inactive.

Turning to `CCC[N+](=O)[O-]`, the outcome was inactive.

On to `C=C(C)CCl`, for which the outcome was inactive.

As for `[N-]=[N+]=[N-]`, the compound was classed as inactive.

Take `Cc1ccccc1O`: the outcome was inactive.

For the compound `CCNc1nc(NC(C)(C)C)nc(SC)n1`, the outcome was inactive.

In the case of `Clc1ccccc1Cl`, the result was inactive.

Regarding `CCOP(=S)(OCC)SCCSCC`, the outcome was inactive.

Consider `O=c1[nH]c2ccccc2c(=O)o1`, for which the compound was called inactive.

In the case of `O=C(NC(=O)c1c(F)cccc1F)Nc1cc(Cl)c(OC(F)(F)C(F)C(F)(F)F)cc1Cl` (stereo not given), the compound was classed as inactive.

As to `Cc1cc(-c2cc(C)c(N)c(C)c2)cc(C)c1N`, the compound was classed as inactive.

Regarding `CC1C=[C-]C=C1.[C-]#[O+].[C-]#[O+].[C-]#[O+].[Mn]`, the result was inactive.

For `OCCN(CCO)CCO`, the compound was called inactive.

On to `BrCCBr`, for which the compound was called inactive.

Take `CCNc1nc(NC(C)C)nc(SC)n1`: the call was inactive.

For `CCCN(CCC)N=O`, the compound was called inactive.

As to `O=c1ccc(=O)[nH][nH]1`, the compound was classed as inactive.

Regarding `Cn1cc(-c2ccccc2)c(=O)c(-c2cccc(C(F)(F)F)c2)c1`, the compound was classed as inactive.

Consider `Clc1cccc(Cl)c1Cl`, for which the result was inactive.

With `CC(NC(C)(C)C)C(=O)c1cccc(Cl)c1` (stereo not given), the outcome was inactive.

In the case of `O=Cc1cccc(Oc2ccccc2)c1`, the result was inactive.

Consider `COC(=O)NC(=S)Nc1ccccc1NC(=S)NC(=O)OC`, for which the result was inactive.

In the case of `C=CCO`, the call was inactive.

For the compound `CC(C)OC(=O)Nc1cccc(Cl)c1`, the outcome was inactive.

`COC(=O)c1ccccc1N`: the call was inactive.

Regarding `CN(C)[C@@H]1C(=O)C(C(N)=O)=C(O)[C@@]2(O)C(=O)C3=C(O)c4c(O)cccc4[C@@](C)(O)[C@H]3C[C@@H]12`, the call was inactive.

Take `CN(C)CCO`: the call was inactive.

Regarding `O=S(=O)(c1ccc(Cl)cc1)c1cc(Cl)c(Cl)cc1Cl`, the call was inactive.

Consider `NCC(O)c1ccc(O)cc1` (stereo not given), for which the compound was called inactive.

With `CCCCCCCCCl`, the compound was classed as inactive.

For `C1CC2OC2CC1C1CO1` (stereo not given), the compound was called inactive.

Consider `C#CC(C)(C)NC(=O)c1cc(Cl)cc(Cl)c1`, for which the call was inactive.

Consider `CCCCCOC(=O)c1ccccc1C(=O)OCCCCC`, for which the compound was called inactive.
